From the supplement of paper PMC9262897, “Low-cost anti-mycobacterial drug discovery using engineered E. coli” (Nature Communications, 2022)
Structures can show the parent of a compound that is named as a salt. ± gives the standard deviation of the averaged measurements.

These compounds were tested on E. coli TESEC Mtb DapB (assay: growth (OD600 after 10 h); higher = more growth (less inhibition)). Settings: arabinose induction (level): High; compound 0.1 mM; raw OD600 reference: median of DMSO wells […], cell-free background 0.041.
Procedure: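 TESEC E. coli strains in which the native enzyme is deleted and replaced by arabinose-inducible Mtb Asd, DapB, CysH or TrpD, each grown in its selective medium. Strains were screened against the Prestwick library at 0.1 mM and 1% DMSO in 384-well format at low and high arabinose induction. Growth is read as OD600 after 10 h in triplicate.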
Work on `CC(C)(C)CC(C)(C)c1ccc(OCCOCC[N+](C)(C)Cc2ccccc2)cc1` [Benzethonium chloride] yielded a growth of 0.0485 ± 0.0028.
With `C=CC(N)CCC(=O)O` (stereo not given) [Vigabatrin] the growth was 0.174 ± 0.0095.
In the case of `CNCCCC1c2ccccc2C=Cc2ccccc21` [Protriptyline hydrochloride], the growth is reported as 0.164 ± 0.039.
For `CN1CCC(OC(c2ccccc2)c2ccccc2)CC1` [Diphenylpyraline hydrochloride], the growth was 0.211 ± 0.013.
`Clc1ccc(CCC(Cn2ccnc2)Sc2c(Cl)cccc2Cl)cc1` (stereo not given) [Butoconazole nitrate] was tested, and the growth was 0.0705 ± 0.0052.
`C#C[C@]1(O)CC[C@H]2[C@@H]3[C@H](C)CC4=C(CCC(=O)C4)[C@H]3CC[C@@]21C` [Tibolone] gave a growth of 0.17 ± 0.0045.
Work on `CC[N+](C)(CC)CCC[n+]1c(-c2ccccc2)c2cc(N)ccc2c2ccc(N)cc21` [Propidium iodide] yielded a growth of 0.137 ± 0.027.
Work on `CCOC(=O)[C@H](CCc1ccccc1)N[C@@H](C)C(=O)N1[C@H](C(=O)O)C[C@@H]2CCC[C@@H]21` [Ramipril] yielded a growth of 0.188 ± 0.013.
For `CC(C)(C(=O)c1cccnc1)c1cccnc1` [Metyrapone], the growth was 0.179 ± 0.015.
With `C[C@H](CCC(=O)O)[C@H]1CC[C@H]2[C@@H]3CC[C@@H]4C[C@H](O)CC[C@]4(C)[C@H]3CC[C@]12C` [Lithocholic acid] the growth was 0.214 ± 0.011.
Compound `CCCCC1(COC(=O)CCC(=O)O)C(=O)N(c2ccccc2)N(c2ccccc2)C1=O` [Suxibuzone] has a growth of 0.1763 ± 0.0008.
For `CC(c1cc2ccccc2s1)N(O)C(N)=O` (stereo not given) [Zileuton], the growth was 0.216 ± 0.029.
For `CCCCc1nc(Cl)c(CO)n1Cc1ccc(-c2ccccc2-c2nnn[nH]2)cc1` [Losartan], the growth was 0.195 ± 0.015.
`CCOC(=O)C1=C(C)NC(C)=C(C(=O)OCC)C1c1ccccc1/C=C/C(=O)OC(C)(C)C` [Lacidipine] showed a growth of 0.157 ± 0.0032.
`CC(=O)NC[C@H]1CN(c2ccc(N3CCOCC3)c(F)c2)C(=O)O1` [Linezolid] showed a growth of 0.0899 ± 0.0032.
For `CCOc1ccccc1OCC1CNCCO1` (stereo not given) [Viloxazine hydrochloride], the growth was 0.172 ± 0.029.
For `CCCC1C(=O)N2C(N(C)C)=Nc3ccc(C)cc3N2C1=O` (stereo not given) [Azapropazone], the growth was 0.185 ± 0.015.
In the case of `O=P(O)(O)C(Cl)(Cl)P(=O)(O)O` [Clodronate], the growth is reported as 0.223 ± 0.024.
`O=C1NCCN1CCN1CCC(c2cn(-c3ccc(F)cc3)c3ccc(Cl)cc23)CC1` [Sertindole] was tested, and the growth was 0.102 ± 0.09.
`NC[C@@H]1O[C@@H](O[C@H]2[C@H](O)[C@@H](O[C@H]3O[C@H](CO)[C@@H](O)[C@H](N)[C@H]3O)[C@H](N)C[C@@H]2N)[C@@H](O)[C@H](O)[C@H]1O` [Kanamycin A sulfate] gave a growth of 0.202 ± 0.0057.

Same assay, conditions: arabinose induction (level): Low; compound 0.1 mM; raw OD600 reference: median of DMSO wells 0.227, cell-free background 0.041
`CC(C)(C)CC(C)(C)c1ccc(OCCOCC[N+](C)(C)Cc2ccccc2)cc1` [Benzethonium chloride] was tested, and the growth was 0.0496 ± 0.0014.
Work on `C=CC(N)CCC(=O)O` (stereo not given) [Vigabatrin] yielded a growth of 0.192 ± 0.014.
`CNCCCC1c2ccccc2C=Cc2ccccc21` [Protriptyline hydrochloride] was tested, and the growth was 0.21 ± 0.011.
`CN1CCC(OC(c2ccccc2)c2ccccc2)CC1` [Diphenylpyraline hydrochloride] showed a growth of 0.246 ± 0.0048.
For `Clc1ccc(CCC(Cn2ccnc2)Sc2c(Cl)cccc2Cl)cc1` (stereo not given) [Butoconazole nitrate], the growth was 0.0712 ± 0.0093.
With `C#C[C@]1(O)CC[C@H]2[C@@H]3[C@H](C)CC4=C(CCC(=O)C4)[C@H]3CC[C@@]21C` [Tibolone] the growth was 0.172 ± 0.0081.
For `CC[N+](C)(CC)CCC[n+]1c(-c2ccccc2)c2cc(N)ccc2c2ccc(N)cc21` [Propidium iodide], the growth was 0.111 ± 0.021.
Work on `CCOC(=O)[C@H](CCc1ccccc1)N[C@@H](C)C(=O)N1[C@H](C(=O)O)C[C@@H]2CCC[C@@H]21` [Ramipril] yielded a growth of 0.229 ± 0.0092.
Compound `CC(C)(C(=O)c1cccnc1)c1cccnc1` [Metyrapone] has a growth of 0.188 ± 0.01.
Compound `C[C@H](CCC(=O)O)[C@H]1CC[C@H]2[C@@H]3CC[C@@H]4C[C@H](O)CC[C@]4(C)[C@H]3CC[C@]12C` [Lithocholic acid] has a growth of 0.229 ± 0.021.
With `CCCCC1(COC(=O)CCC(=O)O)C(=O)N(c2ccccc2)N(c2ccccc2)C1=O` [Suxibuzone] the growth was 0.204 ± 0.009.
`CC(c1cc2ccccc2s1)N(O)C(N)=O` (stereo not given) [Zileuton] gave a growth of 0.216 ± 0.017.
Compound `CCCCc1nc(Cl)c(CO)n1Cc1ccc(-c2ccccc2-c2nnn[nH]2)cc1` [Losartan] has a growth of 0.228 ± 0.018.
Work on `CCOC(=O)C1=C(C)NC(C)=C(C(=O)OCC)C1c1ccccc1/C=C/C(=O)OC(C)(C)C` [Lacidipine] yielded a growth of 0.182 ± 0.0034.
`CC(=O)NC[C@H]1CN(c2ccc(N3CCOCC3)c(F)c2)C(=O)O1` [Linezolid] showed a growth of 0.0871 ± 0.0054.
With `CCOc1ccccc1OCC1CNCCO1` (stereo not given) [Viloxazine hydrochloride] the growth was 0.211 ± 0.019.
`CCCC1C(=O)N2C(N(C)C)=Nc3ccc(C)cc3N2C1=O` (stereo not given) [Azapropazone] showed a growth of 0.206 ± 0.025.
Compound `O=P(O)(O)C(Cl)(Cl)P(=O)(O)O` [Clodronate] has a growth of 0.212 ± 0.024.
In the case of `O=C1NCCN1CCN1CCC(c2cn(-c3ccc(F)cc3)c3ccc(Cl)cc23)CC1` [Sertindole], the growth is reported as 0.0562 ± 0.012.
`NC[C@@H]1O[C@@H](O[C@H]2[C@H](O)[C@@H](O[C@H]3O[C@H](CO)[C@@H](O)[C@H](N)[C@H]3O)[C@H](N)C[C@@H]2N)[C@@H](O)[C@H](O)[C@H]1O` [Kanamycin A sulfate] was tested, and the growth was 0.28 ± 0.056.
